The record followed here is PubChem BioAssay (Tox21).

Unmarked numbers belong to inactive results. Activity calls are given as the source filed them. Calls follow the shape of the full dose curve.
% is scaled to controls: 0 for no effect and ±100 for the full control effect.

The nature of the experiment: qHTS assay to identify small molecule agonists of the sonic hedgehog signaling (Shh) pathway (AID 1259368).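 Also: NIH/3T3-derived 3T3Gli1-Luc cells carrying a stable Gli1-driven firefly luciferase reporter; nearly all actives have a fitted effect of over 15% in size.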 The note with it: NIH/3T3 Gli1-Luc reporter, luciferase, 24 h, hits give high values; series mostly up to 92.4 µM. The text has this:
National Center for Advancing Translational Sciences [NCATS]
NIH Chemical Genomics Center [NCGC]
U.S. Environmental Protection Agency [EPA]
National Institutes of Environmental Health Sciences [NIEHS]
National Toxicology Program [NTP]
The sonic hedgehog (Shh) pathway is essential for normal embryonic development. Dysregulation of the Shh pathway can cause severe developmental defects in organs. Therefore chemicals that interfere with the pathway are potential developmental toxicants. A cell line designated 3T3Gli1-Luc (DMB/OARSA/CFSAN/FDA, Laurel, MD), a NIH/3T3 derived clone containing stably integrated Gli1-Luc reporter is used to detect chemical interference of the Shh pathway, by changes in the expression of the firefly Luc gene under the control of the Gli1 transcriptional response element. This cell line was used to screen Tox21 libraries for identifying and prioritizing the potential developmental toxicants that interfere Shh pathway.
3T3 Gli1-Luc cells were dispensed at 2,000 per well in 5uL of culture medium into white solid bottom 1536-well plates (Greiner Bio-One, Monroe, NC) using a Multidrop Combi (Thermo Scientific, Waltham, MA) dispenser. The assay plates were incubated at 37 C and 5% CO2 for 4hr, and then 23nL of compounds dissolved in DMSO and positive control were transferred using a Pintool station (Wako, San Diego, CA). The assay plates were incubated at 37C and 5% CO2 for 24hr. For luciferase read, 4uL of Amplite Luciferase reporter gene assay reagent (AAT Bioquest, Inc. Sunnyvale, CA) was added to each well of the assay plates using Flying Reagent Dispenser (FRD, Aurora Discovery, San Diego, CA) and incubated at room temperature for 30min. The luminescence signal was measured using a ViewLux plate reader (Perkin Elmer, Shelton, CT).
As for `C[C@H](CCC(=O)O)[C@H]1CC[C@H]2[C@@H]3[C@H](O)C[C@@H]4C[C@H](O)CC[C@]4(C)[C@H]3C[C@H](O)[C@]12C`, the molecule was classed as inactive.

As for `CC(C)CCCC(C)CC=O` (stereo not given), the result was inactive.

On to `BrC/C=C/CBr`, for which the activity change was -1.5% [at 18.9 µM].

With `CCCCCCCCCCCCC`, the molecule was classed as inactive.

Consider `CO/N=C(/C(=O)N[C@@H]1C(=O)N2C(C(=O)O)=C(Cn3nnc(C)n3)CS[C@H]12)c1csc(N)n1`, for which the result was inactive.

`COc1ccc(NS(=O)(=O)c2ccc(N)cc2)nn1`: the molecule was classed as inactive.

With `C=CC(C)(O)CC/C=C(\C)CC` (stereo not given), the molecule was classed as inactive.

Take `CC(Cl)COP(=O)(OCC(C)Cl)OCC(C)Cl` (stereo not given): the result was inactive.

With `FC(F)(F)/C(=N\OCC1OCCO1)c1ccc(Cl)cc1`, the result was inactive.

As to `CCCCCCCC[Si](OCC)(OCC)OCC`, the call was inactive.

For `CCCCCCCCCCC`, the result was inactive.

In the case of `O=C(Nc1cccc(C2=NCCN2)c1)Nc1cccc(C2=NCCN2)c1`, the activity change is 1.95% [at 18.9 µM].

In the case of `CCCCCCCCC(=O)OCC`, the call was inactive.

In the case of `CNCc1ccccc1`, the result was inactive.

`CCCCC/C=C/CC(=O)OC`: the call was inactive.

As for `CCCCCCCCCCCCCCCCCCN(C)C`, the molecule was called inactive.

`O=C(O)CCNC(=O)c1ccccc1`: the molecule was classed as inactive.

With `Cc1cc(O)c2c(c1)C(=O)c1cccc(O)c1C2=O`, the call was inactive.

Turning to `Nc1cc(C(=O)O)ccc1Cl`, the outcome was inactive.

As for `CCCOC(=O)CCCCC(=O)OCCC`, the call was inactive.

Regarding `C=C(C)C(=O)OC`, the call was inactive.

For the molecule `CC(C)SCc1ccco1`, the call was inactive.

For `CC(=O)Nc1ncc([N+](=O)[O-])s1`, the result was inactive.

As for `Cc1ccccc1N1CCN(CCc2nnc3n2CCCC3)CC1`, the molecule was classed as inactive.

As for `O=C(/C=C/c1ccccc1)NCCO`, the outcome was inactive.

As to `C/C=C(\C)C(=O)OCC/C=C\CC`, the call was inactive.

Take `CCC1Nc2cc(Cl)c(S(N)(=O)=O)cc2S(=O)(=O)N1` (stereo not given): the molecule was classed as inactive.

As to `COc1ccc(N=Nc2cc(C)c(N=Nc3ccc(S(=O)(=O)O)cc3)cc2OC)cc1`, the call was inactive.

Turning to `CC(=O)OC(C(=O)c1ccccc1)c1ccccc1` (stereo not given), the molecule was called inactive.

On to `CC(C)CCO`, for which the call was inactive.

Take `CCC(O)C(C)(C)C` (stereo not given): the call was inactive.

On to `NC(=O)NC(=O)Cc1ccccc1`, for which the molecule was called inactive.

In the case of `O=C(O)/C=C/c1ccccc1`, the molecule was called inactive.

For `NC(=O)C1(N2CCCCC2)CCN(CCCC(=O)c2ccc(F)cc2)CC1`, the molecule was classed as inactive.

As to `CCCCCC1Nc2cc(C(F)(F)F)c(S(N)(=O)=O)cc2S(=O)(=O)N1` (stereo not given), the result was inactive.

`CN=C(NC#N)NCCSCc1csc(N=C(N)N)n1`: the molecule was called inactive.

Regarding `CCCC(C)CC` (stereo not given), the outcome was inactive.

As to `CCCCCN(CCCOC)C(=O)C(CCC(=O)O)NC(=O)c1ccc(Cl)c(Cl)c1` (stereo not given), the outcome was inactive.

For `O=C1CC[C@H](C(=O)N2CCCCC2)N1`, the molecule was classed as inactive.

As to `CC(C)(c1ccc(Oc2ccc3c(c2)C(=O)OC3=O)cc1)c1ccc(Oc2ccc3c(c2)C(=O)OC3=O)cc1`, the outcome was inactive.
